Assay results from PubChem BioAssay AID504333 (National Center for Advancing Translational Sciences (NCATS), 2011).
The whole screen tested about 360,000 compounds, of which about 16,000 (4.4%) were called active. About 9% were inconclusive and are not listed. Calls come from the whole dose curve; as a rule, active = well fitted inhibition curve with a large enough effect; inconclusive = small, poorly fitted or top-dose-only effect; inactive = no such curve, though single readings can be large or run the other way. Shown is part of a subset that was picked to be rich in actives.

The compounds below were run against Bromodomain adjacent to zinc finger domain protein 2B (Homo sapiens) (UniProt Q9UIF8) (assay: qHTS Assay for Inhibitors of BAZ2B). Settings: AlphaScreen BAZ2B-H3K14Ac peptide displacement; series mostly up to 114 µM; activity change, negative = inhibition: at the top concentration.
Procedure, shortened: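 Inhibition is scored as reduced AlphaScreen emission. The BAZ2B/b-H3(5-23)K14Ac complex (50 nM each) in PBS pH 7.4, 0.01% Tween-20 meets compound (up to 110 uM) for 30 min at RT before bead addition.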
% is set by controls: 0 for no effect and ±100 for the full control effect; potency is the fitted concentration of half-maximal effect.
Note: nearly all actives have a fitted effect of over 60% in size.

Sequence of Bromodomain adjacent to zinc finger domain protein 2B (Homo sapiens) (Q9UIF8 whole entry, looked up, the tested form may be a part): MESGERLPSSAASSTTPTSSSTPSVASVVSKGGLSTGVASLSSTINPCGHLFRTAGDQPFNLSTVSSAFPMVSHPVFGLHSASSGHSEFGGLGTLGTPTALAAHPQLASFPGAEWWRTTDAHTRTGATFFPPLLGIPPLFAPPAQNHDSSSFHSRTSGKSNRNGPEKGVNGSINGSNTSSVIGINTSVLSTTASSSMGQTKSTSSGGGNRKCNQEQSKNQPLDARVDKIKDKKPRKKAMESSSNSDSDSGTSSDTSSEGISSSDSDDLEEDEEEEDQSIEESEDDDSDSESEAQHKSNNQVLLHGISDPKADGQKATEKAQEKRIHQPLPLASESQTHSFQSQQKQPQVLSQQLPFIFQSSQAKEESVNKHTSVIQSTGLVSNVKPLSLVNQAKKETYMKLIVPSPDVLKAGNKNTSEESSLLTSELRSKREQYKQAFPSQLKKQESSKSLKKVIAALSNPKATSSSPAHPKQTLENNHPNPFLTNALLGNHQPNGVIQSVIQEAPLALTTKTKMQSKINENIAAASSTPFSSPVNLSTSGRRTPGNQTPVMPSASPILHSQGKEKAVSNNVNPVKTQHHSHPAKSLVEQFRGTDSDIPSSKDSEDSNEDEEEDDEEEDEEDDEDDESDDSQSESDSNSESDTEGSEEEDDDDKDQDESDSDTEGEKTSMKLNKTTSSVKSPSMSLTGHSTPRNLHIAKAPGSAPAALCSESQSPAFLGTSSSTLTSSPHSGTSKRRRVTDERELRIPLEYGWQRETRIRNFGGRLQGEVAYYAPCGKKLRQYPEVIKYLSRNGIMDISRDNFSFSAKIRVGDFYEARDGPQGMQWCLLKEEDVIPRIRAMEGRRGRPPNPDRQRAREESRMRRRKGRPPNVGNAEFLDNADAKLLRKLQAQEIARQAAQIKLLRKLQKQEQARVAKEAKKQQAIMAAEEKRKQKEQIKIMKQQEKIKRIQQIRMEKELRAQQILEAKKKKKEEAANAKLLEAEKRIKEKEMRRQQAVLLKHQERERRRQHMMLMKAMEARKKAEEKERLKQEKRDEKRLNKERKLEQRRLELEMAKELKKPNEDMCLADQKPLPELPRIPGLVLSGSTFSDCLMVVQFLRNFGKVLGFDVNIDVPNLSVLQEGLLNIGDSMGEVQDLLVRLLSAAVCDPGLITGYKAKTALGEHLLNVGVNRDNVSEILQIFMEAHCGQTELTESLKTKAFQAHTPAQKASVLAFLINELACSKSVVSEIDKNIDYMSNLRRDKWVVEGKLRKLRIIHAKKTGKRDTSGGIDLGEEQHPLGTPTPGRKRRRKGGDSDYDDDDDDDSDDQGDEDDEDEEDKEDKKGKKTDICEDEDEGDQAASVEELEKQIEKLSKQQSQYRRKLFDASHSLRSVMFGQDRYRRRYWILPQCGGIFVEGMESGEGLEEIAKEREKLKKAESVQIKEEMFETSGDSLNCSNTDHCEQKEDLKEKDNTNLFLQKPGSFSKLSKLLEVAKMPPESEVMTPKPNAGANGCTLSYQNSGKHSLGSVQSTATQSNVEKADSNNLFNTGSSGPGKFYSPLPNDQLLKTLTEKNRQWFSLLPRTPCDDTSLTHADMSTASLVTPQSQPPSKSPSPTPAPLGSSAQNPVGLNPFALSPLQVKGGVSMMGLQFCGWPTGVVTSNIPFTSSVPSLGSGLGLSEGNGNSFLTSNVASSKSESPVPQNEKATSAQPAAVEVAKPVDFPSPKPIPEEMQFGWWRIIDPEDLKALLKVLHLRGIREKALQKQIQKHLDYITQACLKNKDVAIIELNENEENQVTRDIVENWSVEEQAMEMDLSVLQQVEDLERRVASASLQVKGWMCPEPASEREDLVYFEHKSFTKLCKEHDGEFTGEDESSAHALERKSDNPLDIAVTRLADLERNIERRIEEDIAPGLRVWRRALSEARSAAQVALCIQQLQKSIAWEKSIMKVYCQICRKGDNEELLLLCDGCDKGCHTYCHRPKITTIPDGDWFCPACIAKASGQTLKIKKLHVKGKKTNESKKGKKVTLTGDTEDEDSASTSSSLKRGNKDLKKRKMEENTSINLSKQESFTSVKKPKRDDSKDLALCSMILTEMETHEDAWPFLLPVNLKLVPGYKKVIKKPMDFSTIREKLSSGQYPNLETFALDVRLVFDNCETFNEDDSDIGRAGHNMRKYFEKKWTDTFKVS

Structure (SMILES)	activity change, negative = inhibition	Potency
COc1cc(OC)c(OC)cc1/C=C/c1nc2cc3ccccc3cc2c(=O)n1-c1ccc(F)c(Cl)c1	-24% (inactive)	
COc1ccc(N2CCN(C(=O)C3CCCN(C(=O)c4cc5sccc5n4C)C3)CC2)cc1 (stereo unspecified)		39.8 µM (active)
CC(=O)c1ccc(NS(=O)(=O)c2ccc(-c3cc(C)no3)s2)cc1	-3.44% (inactive)	
O=C(C1CC1)N1CCN=C1SCc1ccc(Cl)cc1	7.34% (inactive)	
Cc1nnc(NC(=O)CSc2nccn2-c2cccc(C)c2C)s1	-29.9% (inactive)	
CN1C2CCC1CC(NC(=O)c1ccc([N+](=O)[O-])cc1)C2 (stereo unspecified)	-7.51% (inactive)	
CC(C)c1ccc(OCC(=O)N(Cc2ccc(N(C)C)cc2)C2CCS(=O)(=O)C2)cc1 (stereo unspecified)		28.2 µM (active)
O=C(CSc1oc(-c2ccccc2)nc1S(=O)(=O)c1ccc(Br)cc1)NC1CCCCC1	5.24% (inactive)	
CC(C)c1ccc(Cc2nnc(NCCCO)[nH]c2=O)cc1	-1.73% (inactive)	
c1ccc(C2c3[nH]c4ccccc4c3CCN2Cc2cccn2-c2cccnc2)nc1 (stereo unspecified)		31.6 µM (active)
COC(=O)c1ccccc1NC(=O)c1cnn(-c2ccc(F)cc2)c1-n1cccc1	-14.4% (inactive)	
COc1ccc(C(=O)/C=C/c2ccc(OC3CSC3)cc2)cc1	-4.21% (inactive)	
COc1ccc(Cc2nnc(N/N=C/c3ccccc3O)[nH]c2=O)cc1OC		6.31 µM (active)
CCC(CC)c1nn2cc(-c3ccccc3)nc2s1	12.6% (inactive)	
CCOc1cc2[nH]c(=O)n(Cc3ccc(C(=O)NCCN(CC)CC)cc3)c(=O)c2cc1OCC	1.27% (inactive)	
CCOC(=O)c1cc2cc3ccccc3cc2oc1=O	-24.2% (inactive)	
Cc1cc(C)c2oc(-c3cccc(NC(=O)c4cccc(F)c4)c3C)nc2c1	-5.05% (inactive)	
CCCCn1cc(S(=O)(=O)c2ccc(OCC)cc2)c(=O)c2cc(OC)c(OC)cc21	-34.9% (inactive)	
O=C(c1ccc(Br)cc1)N(Cc1cccs1)c1ccc(F)cc1	-3.77% (inactive)	
Cc1nnc(N/N=C/C2CC=CCC2)[nH]c1=O (stereo unspecified)	-7.79% (inactive)	
CCOC(=O)C1C(c2ccc(Cl)cc2)NC(=S)NC1(O)C(F)(F)F (stereo unspecified)	12.4% (inactive)	
Fc1ccc(-c2ccc(CNCc3ccccn3)o2)cc1Cl		31.6 µM (active)

Structure (SMILES)	activity change, negative = inhibition	Potency
Clc1ccc(Nc2nc(-c3cccs3)cs2)nc1	-33.2% (inactive)	
O=[N+]([O-])c1cc(Cl)cc(/C=N/NC(=S)Nc2cc(S(=O)(=O)N3CCOCC3)ccc2Cl)c1O		1.78 µM (active)
Cc1ccc(-n2nc(C)c(C(=O)O)c2-n2cccc2)cc1		50.1 µM (active)
O=C(N/N=C/c1ccccn1)c1cccnc1		28.2 µM (active)
COc1ccc(CNC(=O)CSc2nc3ccccc3nc2Cc2ccccc2)cc1	3.24% (inactive)	
O=C(CNCc1ccco1)Nc1cc(S(=O)(=O)N2CCOCC2)ccc1N1CCCC1		50.1 µM (active)
CCOC(=O)N1CCC(NC(=O)c2cnn(-c3cccc(C)c3)c2C2CCN(C(=O)OC(C)(C)C)CC2)CC1	8.59% [at 57.1 µM] (inactive)	
CCOC(=O)C1CCN(c2ccc(C(=O)O)cc2[N+](=O)[O-])CC1	4.06% (inactive)	
CC(C)(C)OC(=O)N1CCC(c2c(C(=O)N3CCN(c4cccc(Cl)c4)CC3)cnn2-c2cccc(Cl)c2)CC1	2.35% [at 57.1 µM] (inactive)	
Cc1nn(-c2ccc(F)cc2)c(-n2cccc2)c1C(=O)N1CCN(c2ccccc2)CC1	-11.9% (inactive)	
CCc1c(C)nc(N2CCN(Cc3ccccc3)CC2)[nH]c1=O	0.116% (inactive)	
Cc1ccc(NS(=O)(=O)c2ccc(N/N=C/c3ccccc3OCC(=O)O)c([N+](=O)[O-])c2)c(C)c1		7.94 µM (active)
CCOC(=O)c1cc2c(=O)n3ccccc3nc2n(Cc2ccco2)c1=NC(=O)c1ccc(F)cc1	3.83% (inactive)	
O=C(C1CC1)N1CCc2cc(Br)cc(S(=O)(=O)N3CCN(c4ccccc4F)CC3)c21	-3.75% (inactive)	
Cc1ccc(-c2noc(CSc3nnc(-c4ccc(Cl)cc4)n3C)n2)cc1	-2.06% (inactive)	
CCCOc1ccc(-c2cccc(NS(=O)(=O)c3ccccc3)c2)nn1	14.1% (inactive)	
Cc1cc(Br)ccc1NC(=S)NC1CCCC1	-19.8% (inactive)	
O=C(N/N=C/c1c[nH]c2ccccc12)c1cc2ccccc2o1	-23.5% (inactive)	
O=C(COc1ccc(Cl)cc1Cl)N/N=C/c1ccccn1	16.5% (inactive)	
Cc1c(C)n(Cc2ccc(Cl)cc2)c2ccc(C(=O)NCCc3ccc(S(N)(=O)=O)cc3)cc12	-19% (inactive)	
CCCCN(CC)CCCNC(=O)c1nn(C)c2c1CSc1ccccc1-2	5.53% (inactive)	
CC(C)(C)OC(=O)N1CCC(c2c(C(=O)NCCc3ccsc3)cnn2-c2ccc(F)cc2F)CC1	-1.06% [at 57.1 µM] (inactive)	

Structure (SMILES)	activity change, negative = inhibition	Potency
Cc1ccc(OCCCC(=O)Nc2ccc(N3CCOCC3)cc2)cc1	-34.6% (inactive)	
Cc1cccc2c(=O)cc(CSc3ccccc3NC(=O)C(C)C)[nH]c12	4.37% (inactive)	
COc1ccc(-n2c(SCC(=O)Nc3ccc(Cl)c(C)c3)nc3n[nH]c(C)c3c2=N)cc1	-4.47% (inactive)	
NC1=NN(c2cccc(C(=O)O)c2)C(=O)C1	-32.4% (inactive)	
Cc1cc(/C=N/n2cnnc2)c(C)n1-c1cccc(C(=O)O)c1		35.5 µM (active)
CCc1ccc(C2C(C(=O)Nc3ccccc3)=C(C)Nc3c(C(=O)Nc4ccc(C)cc4)cnn32)cc1 (stereo unspecified)	8.98% [at 57.1 µM] (inactive)	
COc1ccc2c(c1)N(C)/C(=C1/SC(=S)N(NC(C)=O)C1=O)S2	-7.93% (inactive)	
CCCOc1ccc2c3c(c(=O)oc2c1OCCC)CCC3	21.5% (inactive)	
Cc1cc(N2C(=O)C(O)=C(C(=O)c3ccc(C)o3)C2c2ccc(OCc3ccccc3)cc2)no1 (stereo unspecified)	-26.4% (inactive)	
CC(C)Sc1oc(-c2cccs2)nc1S(=O)(=O)c1ccc(Cl)cc1	-4.8% (inactive)	
CCN(CC)S(=O)(=O)c1ccc2c(c1)N(CC(=O)NCc1ccccc1)C(=O)CS2	4.1% (inactive)	
O=C(NC1CCCC1)C(=O)c1c[nH]c2ccccc12	-21.7% (inactive)	
CN1C(=O)/C(=C/c2ccco2)SC1=Nc1cccc(C(=O)O)c1		50.1 µM (active)
OC(CNCCc1ccc(Cl)cc1Cl)COc1ccccc1 (stereo unspecified)		70.8 µM (active)
COc1ccc(OCCn2ccnc2C)cc1		56.2 µM (active)
Cc1ccc(-c2cnc(C3CC3)o2)cc1S(=O)(=O)Nc1cccc(C)c1C	-29.3% (inactive)	
O=Cc1c(Nc2ccccc2Cl)nc2ccccn2c1=O		50.1 µM (active)
CCOC(=O)C1=C(C)N=C2c3ccccc3C(=O)C2C1c1ccc(Br)cc1 (stereo unspecified)		22.4 µM (active)
COC(=O)c1ccc(/C=N/N2C(C)CCCC2C)cc1 (stereo unspecified)		56.2 µM (active)
CCOC(=O)C1CCN(S(=O)(=O)c2cc(F)ccc2OC)CC1	-4.46% (inactive)	
Cc1ccc(C)c(Cn2c(=O)n(CCC(=O)NCc3ccc4c(c3)OCO4)c(=O)c3sccc32)c1	1.86% (inactive)	
O=C(C1=C(O)C(=O)N(Cc2ccccc2)C1c1ccco1)c1ccco1 (stereo unspecified)	-32.8% (inactive)	
